# High-throughput results as filed in PubChem.
# Env fusion inh: inhibitors of HIV-1 Env-driven cell-cell fusion, primary screen, HeLa-JRFL effector, CEM21 target cells, luciferase; inhibition, % at 12.3 µM; 1.1% of 360,000 active;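 active = mean replicate inhibition score of at least 50 and every replicate individually at or above 50; inconclusive = only one of the two criteria met; inactive = mean below 50 and not all replicates reaching 50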
# NSD2 HMT inh: NSD2 histone methyltransferase inhibitors, primary screen, biochemical, AlphaScreen, single concentration, set 2. Histone-lysine N-methyltransferase NSD2 (Homo sapiens), O96028. NSD2 peptide methylation, 120 min. inhibition, % at 12.5 µM. 0.54% of 310,000 active; in the data active = inhibition above about 50%
# MLL AF4-AF9 inh: inhibitors of AF4 peptide binding to AF9, primary screen, biochemical, AlphaScreen, biotin-AF4 peptide, FLAG-AF9, single point | 0.47% of 350,000 active | inhibition, % at 10 µM;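 active = every replicate reaching a set inhibition limit, whatever the replicate mean, cut at about 25% in these data; inconclusive = mean inhibition reaches that limit but some replicates miss it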
# PGC1a acetyl inh: inhibitors of PGC1a acetylation signal, primary screen, cell-based, U2OS, AlphaScreen, inhibitor mode | AlphaScreen anti-acetyl-lysine; with virally co-expressed GCN5 acetyltransferase | inhibition, % at 15.6 µM | 0.17% of 350,000 active;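 active = every replicate shows inhibition of at least 40%; inconclusive = mean inhibition at least 40% but some replicate below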
# INS-1E GSIS act: GLuc luminescence reporter in INS-1E cells, primary screen for activators of glucose-dependent secretion of insulin | INS-1E GLuc reporter insulin secretion, 2-3 h | activation, % at 16.6 µM | 0.61% of 370,000 active | AID 743287, 2014;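 active = lowest replicate activation of at least 40%, so every replicate reaches that level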
# Numbers stand for hits; 0 = inactive; ? = inconclusive; - = no result given; ! = not active in a repeat; [ ] = dose if it differs, or a comment. This is a sample that favours compounds with a hit; in the whole collection about 2.1% have one here.
SMILES,Env fusion inh,NSD2 HMT inh,MLL AF4-AF9 inh,PGC1a acetyl inh,INS-1E GSIS act
COc1ccc(NC(=O)CSc2nc3ccsc3c(=O)n2CCC(=O)O)c(OC)c1,0,0,0,0,0
CCN(CC)c1nc(N)c([N+](=O)[O-])c(NCCO)n1,0,0,0,-,85
Cc1noc(C)c1S(=O)(=O)N(C)C[C@@H]1Oc2ccc(NS(=O)(=O)c3cccs3)cc2CC(=O)N([C@@H](C)CO)C[C@H]1C,0,-,26,0,0
C[C@@H]1CCCCO[C@@H](CN(C)C(=O)Nc2ccc3c(c2)OCO3)[C@H](C)CN([C@H](C)CO)C(=O)c2cc(NC(=O)Nc3cccc4ccccc34)ccc2O1,-,-,0,0,0
O=C(CN1CCCN(Cc2ccc(F)cc2Cl)C1=O)NC1CCCCCCC1,72,0,-,0,0
COc1ccc(Cl)cc1C(=O)NNC(=S)NC(=O)c1cc(-c2ccc(Cl)cc2)nc2ccccc12,94,0,-,0,-
COc1ccc(-c2c(C)nn3c(N4CCN(Cc5ccccc5)CC4)cc(C)nc23)cc1OC,0,-,0,0,0
NS(=O)(=O)c1ccc(NC(=S)N2CCN(c3ccc(Cl)c(Cl)c3)CC2)cc1,?,0,-,0,108
CNC(=O)C1CCN(S(=O)(=O)c2c(C)noc2/C=C/N(C)C)CC1,0,0,0,0,0
CNC(=O)CSc1nnnn1-c1ccc2c(c1)OCCO2,0,0,-,0,-
COc1ccc(C)cc1NC(=O)COC(C)=O,0,0,-,-,-
CC[C@@]12C(=O)N(c3cccc(Br)c3)C(=O)N1[C@H](c1ccc(Cl)cc1)[C@@H]1C(=O)N(C3CCCCC3)C(=O)[C@@H]12,94,-,0,-,0
O=C(Nc1ccc(F)cc1)Nc1ccc2c(c1)[C@@H]1C[C@H](CC(=O)N3CCCCC3)O[C@H](CO)[C@@H]1O2,90[16.7 µM],-,-,0,0
CC1(C(=O)NCc2ccccc2)Cc2c(-c3ccccc3)ccnc2O1 (stereo not given),0,0,0,-,0
O=C(NN(Cc1ccccc1)Cc1ccccc1)c1ccccc1,-,0,0,0,49
CCOc1ccc(C(=O)NCC(=O)OCc2ccc(F)cc2Cl)cc1,0,-,0,-,0
Cc1ccccc1N/N=C/c1c(C)nc2ccccn12,0,0,25.6,-,0
CCC(=O)N1CCC1(C)C(=O)Nc1cccc(OC)c1OC (stereo not given),58.1,0,0,0,-
Cc1c(C(=O)OCC(=O)N2CC(=O)Nc3ccccc32)oc2ccc(Br)cc12,-,0,-,0,73
Cc1ccc(CN(c2ccc(C(=O)NCc3cccnc3)cc2)S(C)(=O)=O)cc1,0,0,-,0,0
O=C(NCC[C@H]1CC[C@@H](NS(=O)(=O)c2cccc(F)c2)[C@H](CO)O1)C1CCCC1,0,-,0,0,0
CCOc1ccc(CCNC(=O)COC(=O)c2nc3nc(C)cc(C)n3n2)cc1OCC,0,0,-,0,45.2
O=C(c1cccc(OCc2ccccc2)c1)N1CCOCC1,0,-,?,0,0
CC(C)c1nc2sc3c(NCc4ccccc4)ncnc3c2c2c1COC(C)(C)C2,-,0,-,0,-
Cc1c(CC(=O)O)c(=O)oc2c(C)c(OCc3ccccc3Br)ccc12,0,0,0,0,41
SMILES,Env fusion inh,NSD2 HMT inh,MLL AF4-AF9 inh,PGC1a acetyl inh,INS-1E GSIS act
COc1ccc(/C=N/NC(=O)c2ccccc2O)cc1Cn1cc([N+](=O)[O-])cn1,0,0,0,0,0
O=C(NCc1ccccn1)c1cc(-c2ccccc2Cl)nc2ccccc12,-,0,0,0,-
CC(=NNC(=S)Nc1ccccc1Cl)c1ccccn1,63.0,0,0,0,0
O=S(=O)(c1ccccc1)N1CCCCN2[C@H](C1)[C@H](c1ccc(C#Cc3cccnc3)cc1)[C@@H]2CO,-,-,0,0,0
COc1ccc2c(c1)OC[C@H]1[C@H]2N2C(=O)CN(Cc3ccc(Cl)cc3)C(=O)[C@@]2(C)[C@H]1c1ccccc1,72.5,-,0,0,0
CCC(=O)c1cccc(-c2ccccc2)c1CC,0,0,0,0,0
O=C(O)c1cccc(-n2sc3ccccc3c2=O)c1,0,-,0,0,0
CN(C)S(=O)(=O)c1ccc(Nc2nc(C3CC3)nc3c2nnn3Cc2ccccc2Cl)cc1,48,0,-,-,0
CCc1ccc(CN(C)C(=O)c2cc(COc3ccc(-n4cncn4)cc3)on2)cc1,0,0,0,0,0
O=C(O)CCNc1cc(N2CCN(C(=O)c3ccco3)CC2)c2noc3c2c1C(=O)c1ccccc1-3,0,-,56,-,0
CC(C)N(Cc1nccn1C)C(=O)CC1C(=O)NCCN1Cc1ccc(F)c(F)c1 (stereo not given),0,0,0,-,0
COc1ccc(C(=O)O/N=C(/C)c2cccs2)cc1,-,0,-,0,0
CC(C)(C)OC(=O)C[C@H]1C/C=C\C[C@@H](CC(=O)N(CCO)Cc2ccccc2)C(=O)N[C@H](Cc2ccccc2)COC1=O,0,-,0,0,0
